Each compound was assayed on Plasmodium falciparum (assay: GSK_TCMDC: Inhibition of Plasmodium falciparum Dd2 in whole red blood cells, using parasite LDH activity as an index of growth. Test compounds present at 2uM).
Assay type: functional

COc1c(C2CCN(CCN3CCC(CNC(=O)c4ccc(-c5ccc(C#N)cc5)cc4)CC3)CC2)ccc2c1CCCC2 was tested. Which Inhibition did it give?
Its Inhibition is 100%.

How did the Inhibition turn out when CC(Oc1cc(-n2cnc3ccc(NC(=O)CCN4CCCCC4)cc32)sc1C(N)=O)c1ccccc1Cl (stereo not given) was run?
The Inhibition was 98%.

Which Inhibition does the source give for Cc1cc(O)c(CN(C)Cc2ccc3c(c2)OCO3)cc1C(C)C here?
Its Inhibition is 74%.

With COc1ccc2nccc([C@@H](O)CN3CCC(NC(=O)c4ccc(CN5CCN(c6cccc(C)c6)CC5C)cc4)CC3)c2c1 (stereo not given in full) as the compound, how does the Inhibition read?
The Inhibition was 86%.

Nc1ccc(-c2nc3cc(Oc4ccc5[nH]c(-c6ccc(N)cc6)nc5c4)ccc3[nH]2)cc1 was tested. Which Inhibition did it give?
The Inhibition was 99%.

For COc1ccc2nccc([C@@H](O)CN3CCC(NCCOc4cc(F)cc(F)c4)CC3)c2c1.O=C(O)C(=O)O, which Inhibition is on record?
Its Inhibition is 86%.

With O=C(NCC1CCC(CNCCCc2ccccc2)CC1)c1cc(Cl)cc(Cl)c1 (stereo not given) as the compound, how does the Inhibition read?
The Inhibition was 13%.

O=C(Nc1ccc(Cl)c(Cl)c1)Nc1ccc(F)c([N+](=O)[O-])c1 was tested. Which Inhibition did it give?
The Inhibition was 96%.

Cc1cccc(CN2CCN(c3ncc(C(=O)NC4CC4)cc3Cl)CC2)c1.O=C(O)C(F)(F)F was tested. Which Inhibition did it give?
Its Inhibition is 73%.

Which Inhibition does the source give for Brc1ccccc1CNc1ccnc(NCCn2ccnc2)n1 here?
The Inhibition was 33%.

How did the Inhibition turn out when O=C(Nc1cccc(-c2ccc(CN3CCC(O)CC3)cc2)c1)c1ccc(Cl)cc1.O=C(O)C(F)(F)F was run?
The Inhibition was 8%.

For COC(=O)C(NC(=O)c1ccc(-c2ccc(-c3nc4ccccc4[nH]3)s2)cc1)c1ccc(O)cc1 (stereo not given), which Inhibition is on record?
The Inhibition was 49%.

Which Inhibition does the source give for COc1ccc2nccc([C@@H](O)CN3CCC(NCc4ccc5c(c4)sc(=O)n5C)CC3)c2c1.O=C(O)C(=O)O here?
Its Inhibition is 72%.

COc1ccc2cc(C(c3nnnn3CC3CCCO3)N3CCc4ccccc43)c(=O)[nH]c2c1 (stereo not given) was tested. Which Inhibition did it give?
The Inhibition was 3%.

Cc1c(C)n(Cc2ccccc2)c2ncnc(OC3CCN(CC(=O)NCC4CC4)CC3)c12 was tested. Which Inhibition did it give?
The Inhibition was 79%.

With Cc1c(OC(C)C)nc2ccccc2c1C(=O)N[C@H](c1cccc(F)c1)C1CC1 as the compound, how does the Inhibition read?
The Inhibition was 34%.

For Cc1[nH]c2ccccc2c(=O)c1Br, which Inhibition is on record?
The Inhibition was 84%.

Cc1cc(Cl)ccc1NC(=O)NCCCCCN1CCC(c2c[nH]c3ccccc23)CC1 was tested. Which Inhibition did it give?
Its Inhibition is 8%.

Which Inhibition does the source give for Nc1nc(N)c2c(Cc3ccccc3)cccc2n1 here?
The Inhibition was 3%.

COc1ccc2nccc([C@@H](O)CN3CCC(NC(=O)/C=C/c4cc(F)cc(NC(C)=O)c4)CC3)c2c1 was tested. Which Inhibition did it give?
Its Inhibition is 49%.

How did the Inhibition turn out when Nc1ccn([C@@H]2O[C@H](COC(c3ccccc3)(c3ccccc3)c3ccccc3)[C@@H](O)[C@@H]2O)c(=O)n1 was run?
The Inhibition was 2%.

Which Inhibition does the source give for Cc1ccn2cc(-c3ccc(NC(=O)c4ccc(Br)o4)cc3)nc2c1 here?
The Inhibition was 41%.

How did the Inhibition turn out when COc1cccc(-c2[nH]c3ccccc3c2CN2CCC(c3c(C)cccc3C)CC2)c1 was run?
The Inhibition was 24%.

Which Inhibition does the source give for O=C(Nc1ccccc1)c1ccc(-c2cc3ccncc3cc2OC2CCNCC2)s1 here?
Its Inhibition is 8%.

Which Inhibition does the source give for COc1cccc(CC(=O)N2CCC(n3c(C)nc4ccc(F)cc43)CC2)c1 here?
Its Inhibition is 99%.

For COc1ccc(Nc2nccc(N3CCC(NC(=O)C(C)c4ccc(Cl)cc4)CC3)n2)cc1 (stereo not given), which Inhibition is on record?
Its Inhibition is 52%.

How did the Inhibition turn out when CC(C)CCN1CCCN(Cc2ccc(C(=O)Nc3ccc(F)c(F)c3)cc2)CC1.O=C(O)C(F)(F)F was run?
The Inhibition was 27%.

For Cc1cc(C(=O)Nc2ccc(-c3nc4ccccc4[nH]3)cc2)ccc1[N+](=O)[O-], which Inhibition is on record?
The Inhibition was 47%.

With CN(C)CCOc1ccc(/C(=C(/CCCn2ccnc2)c2ccccc2)c2ccc(O)cc2)cc1 as the compound, how does the Inhibition read?
Its Inhibition is 99%.

O=C(OCc1ccccc1)N1CCc2c([nH]c3ccccc23)C1CCC(F)(F)F (stereo not given) was tested. Which Inhibition did it give?
Its Inhibition is 81%.

How did the Inhibition turn out when O=C(Nc1ccc(CN2CCCCC2)cc1)c1ccc(COc2ccc([N+](=O)[O-])cc2)o1 was run?
The Inhibition was 0%.

Which Inhibition does the source give for CN1CCCN(Cc2cccc(-c3cccc(NC(=O)c4ccc(Cl)cc4)c3)c2)CC1.O=C(O)C(F)(F)F here?
Its Inhibition is 44%.

For COc1ccc(-c2ccc(NC(=O)c3cccc(Cl)c3)cc2)cc1CN1CCN(C)CC1.O=C(O)C(F)(F)F, which Inhibition is on record?
Its Inhibition is 33%.

For CC(C)COc1ccc(Cl)cc1Cc1nc(-c2nc3ccc(N4CCN(C)CC4)nc3[nH]2)cs1.Cl, which Inhibition is on record?
Its Inhibition is 27%.

CCCCN(Cc1cnccc1-c1ccc(Br)cc1)c1ccc(C(O)(C(F)(F)F)C(F)(F)F)cc1.O=C(O)C(F)(F)F was tested. Which Inhibition did it give?
Its Inhibition is 45%.

Which Inhibition does the source give for COc1cccc(-c2cccc(NC(=O)C3CCN(Cc4ccc(O)cc4)CC3)c2)c1 here?
The Inhibition was 97%.

Which Inhibition does the source give for C#CC[C@@H](NC(N)=O)C(=O)O here?
The Inhibition was 0%.

How did the Inhibition turn out when C=C[C@]1(C)C[C@@H](OC(=O)c2cncn(COC)c2=O)[C@]2(C)[C@H](C)CC[C@]3(CCC(=O)[C@H]32)[C@@H](C)[C@@H]1O was run?
The Inhibition was 7%.

Which Inhibition does the source give for C=CCOC(=O)N1CCC(CNCc2ccc(-c3cccc(-c4nc5cc(F)ccc5[nH]4)c3)cc2)C1.O=C(O)C(F)(F)F (stereo not given) here?
Its Inhibition is 99%.

Which Inhibition does the source give for Cc1cc(C(=O)Nc2ccc3c(c2)CCN3C2CCN(Cc3csc4ccccc34)C2)no1 (stereo not given) here?
Its Inhibition is 96%.

These compounds were tested on HepG2 (assay: GSK_TCMDC: Percent inhibition of human HepG2 cell line. Test compounds present at 10uM.).
Assay type: functional

COc1c(C2CCN(CCN3CCC(CNC(=O)c4ccc(-c5ccc(C#N)cc5)cc4)CC3)CC2)ccc2c1CCCC2 was tested. Which Inhibition did it give?
Its Inhibition is 96%.

With CC(Oc1cc(-n2cnc3ccc(NC(=O)CCN4CCCCC4)cc32)sc1C(N)=O)c1ccccc1Cl (stereo not given) as the compound, how does the Inhibition read?
Its Inhibition is 95%.

Which Inhibition does the source give for Cc1cc(O)c(CN(C)Cc2ccc3c(c2)OCO3)cc1C(C)C here?
The Inhibition was 9%.

How did the Inhibition turn out when COc1ccc2nccc([C@@H](O)CN3CCC(NC(=O)c4ccc(CN5CCN(c6cccc(C)c6)CC5C)cc4)CC3)c2c1 (stereo not given in full) was run?
Its Inhibition is 50%.

How did the Inhibition turn out when Nc1ccc(-c2nc3cc(Oc4ccc5[nH]c(-c6ccc(N)cc6)nc5c4)ccc3[nH]2)cc1 was run?
Its Inhibition is 18%.

COc1ccc2nccc([C@@H](O)CN3CCC(NCCOc4cc(F)cc(F)c4)CC3)c2c1.O=C(O)C(=O)O was tested. Which Inhibition did it give?
Its Inhibition is 10%.

Which Inhibition does the source give for O=C(NCC1CCC(CNCCCc2ccccc2)CC1)c1cc(Cl)cc(Cl)c1 (stereo not given) here?
The Inhibition was 58%.

With O=C(Nc1ccc(Cl)c(Cl)c1)Nc1ccc(F)c([N+](=O)[O-])c1 as the compound, how does the Inhibition read?
The Inhibition was 49%.

For Cc1cccc(CN2CCN(c3ncc(C(=O)NC4CC4)cc3Cl)CC2)c1.O=C(O)C(F)(F)F, which Inhibition is on record?
The Inhibition was 2%.

With Brc1ccccc1CNc1ccnc(NCCn2ccnc2)n1 as the compound, how does the Inhibition read?
The Inhibition was 72%.

O=C(Nc1cccc(-c2ccc(CN3CCC(O)CC3)cc2)c1)c1ccc(Cl)cc1.O=C(O)C(F)(F)F was tested. Which Inhibition did it give?
The Inhibition was 46%.

With COC(=O)C(NC(=O)c1ccc(-c2ccc(-c3nc4ccccc4[nH]3)s2)cc1)c1ccc(O)cc1 (stereo not given) as the compound, how does the Inhibition read?
Its Inhibition is 99%.

For COc1ccc2nccc([C@@H](O)CN3CCC(NCc4ccc5c(c4)sc(=O)n5C)CC3)c2c1.O=C(O)C(=O)O, which Inhibition is on record?
The Inhibition was 10%.

For COc1ccc2cc(C(c3nnnn3CC3CCCO3)N3CCc4ccccc43)c(=O)[nH]c2c1 (stereo not given), which Inhibition is on record?
The Inhibition was 0%.

Which Inhibition does the source give for Cc1c(C)n(Cc2ccccc2)c2ncnc(OC3CCN(CC(=O)NCC4CC4)CC3)c12 here?
Its Inhibition is 17%.

With Cc1c(OC(C)C)nc2ccccc2c1C(=O)N[C@H](c1cccc(F)c1)C1CC1 as the compound, how does the Inhibition read?
Its Inhibition is 6%.

With Cc1[nH]c2ccccc2c(=O)c1Br as the compound, how does the Inhibition read?
Its Inhibition is 2%.

For Cc1cc(Cl)ccc1NC(=O)NCCCCCN1CCC(c2c[nH]c3ccccc23)CC1, which Inhibition is on record?
The Inhibition was 59%.

Which Inhibition does the source give for Nc1nc(N)c2c(Cc3ccccc3)cccc2n1 here?
Its Inhibition is 68%.

With COc1ccc2nccc([C@@H](O)CN3CCC(NC(=O)/C=C/c4cc(F)cc(NC(C)=O)c4)CC3)c2c1 as the compound, how does the Inhibition read?
Its Inhibition is 7%.

With Nc1ccn([C@@H]2O[C@H](COC(c3ccccc3)(c3ccccc3)c3ccccc3)[C@@H](O)[C@@H]2O)c(=O)n1 as the compound, how does the Inhibition read?
Its Inhibition is 26%.

Which Inhibition does the source give for Cc1ccn2cc(-c3ccc(NC(=O)c4ccc(Br)o4)cc3)nc2c1 here?
The Inhibition was 100%.

For COc1cccc(-c2[nH]c3ccccc3c2CN2CCC(c3c(C)cccc3C)CC2)c1, which Inhibition is on record?
The Inhibition was 32%.

How did the Inhibition turn out when O=C(Nc1ccccc1)c1ccc(-c2cc3ccncc3cc2OC2CCNCC2)s1 was run?
Its Inhibition is 0%.

For COc1cccc(CC(=O)N2CCC(n3c(C)nc4ccc(F)cc43)CC2)c1, which Inhibition is on record?
Its Inhibition is 0%.

With COc1ccc(Nc2nccc(N3CCC(NC(=O)C(C)c4ccc(Cl)cc4)CC3)n2)cc1 (stereo not given) as the compound, how does the Inhibition read?
The Inhibition was 18%.

CC(C)CCN1CCCN(Cc2ccc(C(=O)Nc3ccc(F)c(F)c3)cc2)CC1.O=C(O)C(F)(F)F was tested. Which Inhibition did it give?
Its Inhibition is 36%.

Which Inhibition does the source give for Cc1cc(C(=O)Nc2ccc(-c3nc4ccccc4[nH]3)cc2)ccc1[N+](=O)[O-] here?
The Inhibition was 55%.

How did the Inhibition turn out when CN(C)CCOc1ccc(/C(=C(/CCCn2ccnc2)c2ccccc2)c2ccc(O)cc2)cc1 was run?
Its Inhibition is 13%.

Which Inhibition does the source give for O=C(OCc1ccccc1)N1CCc2c([nH]c3ccccc23)C1CCC(F)(F)F (stereo not given) here?
The Inhibition was 0%.

With O=C(Nc1ccc(CN2CCCCC2)cc1)c1ccc(COc2ccc([N+](=O)[O-])cc2)o1 as the compound, how does the Inhibition read?
The Inhibition was 12%.

How did the Inhibition turn out when CN1CCCN(Cc2cccc(-c3cccc(NC(=O)c4ccc(Cl)cc4)c3)c2)CC1.O=C(O)C(F)(F)F was run?
The Inhibition was 35%.

With COc1ccc(-c2ccc(NC(=O)c3cccc(Cl)c3)cc2)cc1CN1CCN(C)CC1.O=C(O)C(F)(F)F as the compound, how does the Inhibition read?
The Inhibition was 42%.

CC(C)COc1ccc(Cl)cc1Cc1nc(-c2nc3ccc(N4CCN(C)CC4)nc3[nH]2)cs1.Cl was tested. Which Inhibition did it give?
The Inhibition was 29%.

CCCCN(Cc1cnccc1-c1ccc(Br)cc1)c1ccc(C(O)(C(F)(F)F)C(F)(F)F)cc1.O=C(O)C(F)(F)F was tested. Which Inhibition did it give?
The Inhibition was 10%.

How did the Inhibition turn out when COc1cccc(-c2cccc(NC(=O)C3CCN(Cc4ccc(O)cc4)CC3)c2)c1 was run?
The Inhibition was 9%.

For C#CC[C@@H](NC(N)=O)C(=O)O, which Inhibition is on record?
Its Inhibition is 1%.

C=C[C@]1(C)C[C@@H](OC(=O)c2cncn(COC)c2=O)[C@]2(C)[C@H](C)CC[C@]3(CCC(=O)[C@H]32)[C@@H](C)[C@@H]1O was tested. Which Inhibition did it give?
The Inhibition was 0%.

How did the Inhibition turn out when C=CCOC(=O)N1CCC(CNCc2ccc(-c3cccc(-c4nc5cc(F)ccc5[nH]4)c3)cc2)C1.O=C(O)C(F)(F)F (stereo not given) was run?
Its Inhibition is 26%.

For Cc1cc(C(=O)Nc2ccc3c(c2)CCN3C2CCN(Cc3csc4ccccc34)C2)no1 (stereo not given), which Inhibition is on record?
The Inhibition was 1%.

Reference: ChEMBL document CHEMBL1157539, “Thousands of chemical starting points for antimalarial lead identification” (Nature, 2010)
